Screens as filed in PubChem BioAssay.
NPC1 promoter act = activators of NPC1 promoter. Huh7 NPC1 promoter luciferase reporter, 24 h. Potency, µM (highest dose often 9.22 µM), hits mostly activators. hit rate 2.4% among 320,000; also: nearly all actives have a fitted effect of over 60% in size
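Huh7 cells stably carrying NPC1 promoter–luciferase, plated in Opti-MEM with 10% FBS for 2 h, were exposed to compound in DMSO for 24 h at 37 °C; luciferase reagent was added for 10 min and luminescence read.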
ELG1 genotoxic = genotoxicity induction in ELG1-luciferase HEK293T cells; Potency, µM (highest dose often 46 µM), most hits filed as activators; HEK293T ELG1-luciferase reporter, luminescence, 16 h; hit rate 1.3% among 330,000; also: nearly all actives have a fitted effect of over 60% in size
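HEK293T cells expressing luciferase-tagged ELG1 were treated with compound or DMSO for 16 hr at 37°C. Luciferase activity was then read after 30 min with ONE-Glo at room temperature; rising signal flags genetic stress.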
Rab9 prom act = activates the Rab9 promoter. Huh7 Rab9 promoter-luciferase reporter, luminescence, 24 h. Potency, µM (series often up to 9.22 µM), usual class: activators. hit rate 2.8% among 320,000. AID 485297; also: nearly all actives have a fitted effect of over 60% in size
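Using Huh7 cells stably transfected with Rab9 promoter–luciferase, compounds were incubated 24 h at 37 °C, 5% CO2; luciferase luminescence was read 10 min after reagent addition.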
SMN2 splice enh = increases expression of the SMN2 splice variant; HEK293 SMN2-luciferase splicing reporter, luminescence, 30-36 h; Potency, µM (highest dose often 46.1 µM), actives largely listed as activators; hit rate 2.8% among 210,000; AID 1458; also: nearly all actives have a fitted effect of over 55% in size
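HEK293 cells carry an SMN2 minigene-luciferase reporter in which exon 7 inclusion puts luciferase in frame. Cells were seeded at 2000 cells/well, attached for 10-12 hours, then exposed to compounds for 30-36 hours at 37C before ONE-Glo luminescence.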
KinaseGlo FLuc = Kinase-Glo luciferase inhibition (counter-screen) | Q27757 | Kinase-Glo luciferase, ATP luminescence, 8 min | Potency, µM (titrated, usually from 38.3 µM), actives largely listed as inhibitors | hit rate 0.28% among 200,000 | AID 1379; also: nearly all actives have a fitted effect of over 60% in size
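Kinase-Glo luciferase light output from ATP and luciferin was measured with 10 uM ATP, within the enzyme's linear range. Buffer: 50 mM imidazole pH 7.2, 50 mM KCl, 7 mM MgCl2, 0.01% Tween 20, 0.05% BSA; luminescence read after 8 min at ambient temperature.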
FLuc counter = inhibits or activates purified firefly luciferase, miR-21 counter-screen; hit rate 6.9% among 360,000; AID 588342; Potency, µM (series often up to 57.5 µM), actives largely listed as inhibitors; purified FLuc, Km substrates, luminescence inhibition; also: nearly all actives have a fitted effect of over 55% in size
Target sequence (P08659 whole entry, looked up): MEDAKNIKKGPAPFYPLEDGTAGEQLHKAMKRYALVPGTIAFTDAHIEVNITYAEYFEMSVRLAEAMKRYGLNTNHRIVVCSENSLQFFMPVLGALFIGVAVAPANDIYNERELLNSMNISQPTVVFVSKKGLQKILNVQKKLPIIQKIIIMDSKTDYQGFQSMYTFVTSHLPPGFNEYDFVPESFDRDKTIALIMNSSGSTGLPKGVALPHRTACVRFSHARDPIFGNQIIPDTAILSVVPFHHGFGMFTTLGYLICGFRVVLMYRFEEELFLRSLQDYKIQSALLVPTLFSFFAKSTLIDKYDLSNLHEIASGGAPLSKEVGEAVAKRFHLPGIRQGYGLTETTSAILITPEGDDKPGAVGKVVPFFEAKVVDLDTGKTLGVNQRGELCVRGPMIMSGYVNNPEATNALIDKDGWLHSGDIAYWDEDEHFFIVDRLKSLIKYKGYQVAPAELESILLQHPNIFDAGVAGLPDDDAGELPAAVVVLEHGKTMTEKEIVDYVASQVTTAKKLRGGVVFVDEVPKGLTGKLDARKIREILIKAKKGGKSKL
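Purified P. pyralis luciferase (10nM final) with 10uM D-luciferin and 10uM ATP (Km levels) in 50mM Tris acetate pH 7.5, 10mM Mg acetate, 0.01% Tween-20, 0.05% BSA; qHTS 6-point titration, ~60 µM downward; luminescence read.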
A number is an active result; . = inactive; ? = inconclusive; / = no result given; [ ] = another dose, or the depositor's remark. Compounds with a hit are over-represented: about 7.4% of the library has one in this group of screens. Calls follow the shape of the dose curve; as a rule, active = well fitted curve in the direction sought with a large enough effect; inconclusive = small, poorly fitted or top-dose-only effect, or another doubt; inactive = no such curve, though single readings can be large; an effect the other way counts as inactive or inconclusive.

SMILES	NPC1 promoter act	ELG1 genotoxic	Rab9 prom act	SMN2 splice enh	KinaseGlo FLuc	FLuc counter
CCOc1ccc(N/C=C/C(=O)c2ccc(OC)cc2)cc1	?	.	?	/	/	1.2µM
O=c1cc(-c2ccccc2O)oc2cc(O)cc(O)c12	/	/	/	/	.	/
CCc1ccc(CNC(=O)c2sc3ncccc3c2-n2c(C)ccc2C)cc1	/	/	/	/	/	.
CCc1ccc(C(=O)CCC2CCCCC2=O)cc1 (configuration not stated)	?	18µM	?	.	.	12µM
CCOC(=O)c1sc(NC(=S)NC(=O)C2CC2)cc1C	.	?	.	/	/	.
O=C(NNC1=NS(=O)(=O)c2ccccc21)c1cccc([N+](=O)[O-])c1	.	.	.	/	/	12µM
O=C(CSc1ncnc2ccccc12)c1ccco1	3.16µM	?	3.16µM	/	.	3.01µM
CCN1C(=O)c2cccc3c(NC(=O)c4ccc(S(=O)(=O)N(C)C)cc4)ccc1c23	.	.	.	13µM	.	.
CCOC(=O)c1c(C)[nH]c(C=Nc2ccccc2)c1O	?	.	?	?	.	.
COCCn1c(=O)c(-c2cc(F)cc(F)c2)nc2cnc(OC)nc21	/	/	/	.	.	/
CC(=O)Oc1ccc2c(c1)O/C(=C\c1ccncc1)C2=O	.	.	.	/	/	?
CCCOc1ccccc1NC(=O)Nc1ccccc1Cl	3.5µM	.	2.8µM	.	.	.
CC(=O)c1cccc(NS(=O)(=O)c2cccc(C(=O)O)c2)c1	/	/	/	/	.	/
O=C(O)c1cnn(-c2nc(-c3ccc(F)cc3)cs2)c1C(F)(F)F	.	.	?	.	.	21.3µM
CCN(Cc1ccccc1)C(=O)Cn1c(=O)n(-c2cccc(C)c2)c(=O)c2c1c1cc(OC)ccc1n2C	/	/	/	.	/	.
Cc1cccc(C(=O)Nc2cccc(C(=O)OCc3cc(=O)n4nc(C(C)C)sc4n3)c2)c1	/	/	/	/	/	.
CCN(CC)CCN(C(=O)c1ccc2ncsc2c1)c1nc2cc3c(cc2s1)OCO3	0.708µM	2.91µM	?	/	/	9.53µM
CC(C)(C)c1ccc(C(=O)NC(CC(=O)O)c2ccc(OC3CCCC3)cc2)cc1 (configuration not stated)	.	.	.	/	/	19µM
CCc1ccc(NC(=O)Cn2c(=O)n(CCCCC(=O)NCc3ccc4c(c3)OCO4)c(=O)c3ccccc32)cc1	/	/	/	.	/	.
O=C(CSc1nc2c([nH]c3ccccc32)c(=O)n1-c1ccc(F)cc1)NCc1ccc(F)cc1	/	/	/	/	/	.
O=C(CSc1nc2ccccc2c(=O)n1Cc1ccco1)NCc1ccco1	.	.	.	.	.	.
Cc1cc(C(=O)CSc2ccc(F)cc2)cc(C)c1OC(=S)N(C)C	?	1µM	?	.	.	0.67µM
CCOC(=O)c1cc(-c2ccccc2)n(CC(=O)N(C)c2ccc(OC)cc2)c1C	/	/	/	/	/	.
CCSc1nnc(NC(=O)c2cccc(OCc3c(C)noc3C)c2)s1	.	.	.	.	.	?
CC(C)Oc1ccc(C(=O)Nc2ccc(C(F)(F)F)n(C)c2=O)cc1	.	.	.	.	.	19µM
SMILES	NPC1 promoter act	ELG1 genotoxic	Rab9 prom act	SMN2 splice enh	KinaseGlo FLuc	FLuc counter
CCc1cc(C(=O)NNC(=S)NC2CCCCC2)cs1	3.55µM	.	3.55µM	/	/	.
C=CCn1c(C)cc(C(=O)CSc2nnc(C3CC3)n2C2CC2)c1C	.	.	.	/	/	3µM
Cc1cc(C(=O)NNC(=O)c2ccc(Cl)cc2)no1	.	.	.	/	/	.
CC(=O)Oc1cccc(C)c1	/	/	/	/	.	/
CCC1CCc2nc3sc(C(=O)Nc4ccc(C)cc4)c(N)c3cc2C1 (configuration not stated)	/	/	/	.	/	.
CC(=O)c1cccc(Nc2ccc(-c3ccccc3F)nn2)c1	2.8µM	.	2.2µM	11µM	.	5.4µM
CC1=C/C(=C(\c2cc(C)c(O)c(Br)c2)c2ccccc2S(=O)(=O)O)C=C(Br)C1=O	.	.	.	/	/	9.53µM
CCOC(=O)c1cc(-c2ccccc2)n(CCC(=O)NCCc2ccc(C)cc2)c1C	/	/	/	/	/	.
CC1Oc2ccccc2C=C1/C=N/NC(=O)c1ccccc1 (configuration not stated)	?	?	2.51µM	14.1µM	.	6.01µM
O=C(Cc1ccccc1)Nc1ccc(NC(=O)c2ccccc2)nc1	2.8µM	?	2.2µM	/	/	?
CSc1nn(CC(=O)Nc2cc(C)ccc2C)c(N)c1S(=O)(=O)c1ccccc1	/	/	/	/	/	.
CCCCOC(=O)c1ccc(NC(=O)c2c(OC)cccc2OC)cc1	.	.	.	.	.	.
COc1ccc(Cl)cc1C(=O)NCc1nc(-c2cccc(C)c2)no1	/	/	/	.	/	.
CCc1c(C(=O)OCc2ccccc2)[nH]c(C)c1C	.	?	?	/	/	24µM
CSCc1ccc(C(=O)NCc2ccccc2)cc1	.	.	.	.	.	27µM
CC1(C)NC(=O)N(CC(=O)OCc2cc(=O)n3cc(Br)ccc3n2)C1=O	.	.	.	.	.	.
COc1cc(/C=N/O)ccc1OCc1ccccc1Cl	3.2µM	16µM	1.6µM	11µM	.	6.7µM
CC(=O)Nc1cccc(NC(=O)c2cccc(-c3ccc(O)cc3)c2)c1	.	.	.	/	/	9.5µM
O=C(c1cc(-c2cccc(Cl)c2)on1)N1CCc2ccccc2C1	.	.	.	/	/	.
O=C1OCCC1Sc1nnc(-c2ccco2)o1 (configuration not stated)	.	.	.	.	.	.
Cc1ccccc1N=Nc1c(C)[nH]n(C(N)=S)c1=O	.	.	.	.	.	?
COc1ccccc1CNC(=O)COc1ccccc1C(=O)c1cnn(-c2ccccc2)c1	.	.	.	/	/	9.5µM
Cc1cc(C(=O)COC(=O)c2cccnc2Cl)c(C)n1CC1CCCO1 (configuration not stated)	?	0.52µM	?	.	10µM	0.24µM
NC(=S)N=Nc1ccc(NN=C(N)N)cc1	.	.	.	/	/	21µM
Cc1ccccc1-c1cc2c(nn1)-c1ccccc1C2=O	3.2µM	?	4µM	?	5µM	1.3µM
SMILES	NPC1 promoter act	ELG1 genotoxic	Rab9 prom act	SMN2 splice enh	KinaseGlo FLuc	FLuc counter
O=c1oc2ccccc2c2oc3cc(O)c(O)cc3c12	.	?	.	.	.	21µM
O=C(Nc1ccccc1O)c1ccc([N+](=O)[O-])cc1	?	.	.	/	/	.
O=C(Nc1nc(-c2ccco2)cs1)c1ccccc1	?	?	?	.	.	11µM
CCCCNC(=O)CCCn1c(=O)c2ccccc2n(Cc2cccc(Cl)c2)c1=O	/	/	/	.	/	.
CC(=O)c1cccc(NC(=O)Nc2sc3nc4n(c(=O)c3c2C)CCC(C)CC4)c1 (configuration not stated)	/	/	/	.	/	.
COc1cc2oc(-c3ccccc3)cc(=O)c2cc1O	/	/	/	/	.	/
Cc1cc(C(=O)COC(=O)c2ccc(O)cc2O)c(C)n1C(C)C	3.5µM	.	3.5µM	/	/	4.8µM
CCOC(=O)c1oc2cc(O)c(CC)cc2c(=O)c1-c1cscn1	.	.	.	.	.	.
